High-throughput results: PubChem BioAssay, National Center for Advancing Translational Sciences (NCATS)
This is a sample that favours compounds with a hit; in the whole collection about 10% have one here.
PLK1 PBD block = qHTS for Inhibitors of PLK1-PDB (polo-like kinase 1 - polo-box domain): Primary Screen; Potency, µM, usual class: inhibitors; 360,000 compounds, 2.8% hits; Serine/threonine-protein kinase PLK1 (Homo sapiens), P53350; Plk1 PBD binding of FITC phosphopeptide, fluorescence polarization; AID 720504, 2013; further: series mostly up to about 57 µM; nearly all actives have a fitted effect of over 65% in size
Mm-Cpn inhibitor = Inhibitors of TCP-1 ring complex (TRiC) of Methanococcus maripaludis (MmCpn): qHTS. purified Mm-Cpn ATPase, ADP Transcreener TR-FRET. 330,000 compounds, 0.031% hits. Potency, µM (titrated, usually from 76.9 µM), usual class: inhibitors. Chaperonin Mm-Cpn (Methanococcus maripaludis). AID 504842, 2011; further: nearly all actives have a fitted effect of over 80% in size
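ATPase read-out: TR-FRET ADP immunoassay (anti-ADP Eu cryptate vs ADP-d2), ex 320 nm, em 590/665 nm; signal drops as ADP forms. Enzyme 25 nM, ATP 10 uM, 30 min at 37°C after 10 min compound preincubation.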
Sfp PPTase inh = qHTS Assay for Inhibitors of Bacillus subtilis Sfp phosphopantetheinyl transferase (PPTase) | AID 1490, 2009 | Potency, µM, usual class: inhibitors | Biochemical Sfp PPTase activity, qHTS | 310,000 compounds, 3.5% hits | 4'-phosphopantetheinyl transferase ffp (Bacillus subtilis), Q9F4F7;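 further: the enzyme is Sfp with the accession as filed and its product quenches rhodamine fluorescence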
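Compounds were incubated with enzyme (final 15 nM) for 15 min at room temperature before substrate addition started the reaction. Fluorescence at 525 nm excitation, 598 nm emission was recorded immediately and after 30 minutes.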
G9a inh = qHTS Assay for Inhibitors of Histone Lysine Methyltransferase G9a; 350,000 compounds, 8.8% hits; G9a H3K9 monomethylation, AlphaScreen, 2 h; AID 504332, 2011; Potency, µM (highest dose often 102 µM), most hits filed as inhibitors; further: nearly all actives have a fitted effect of over 75% in size
Target sequence (Q96KQ7 913-1193 limits assumed): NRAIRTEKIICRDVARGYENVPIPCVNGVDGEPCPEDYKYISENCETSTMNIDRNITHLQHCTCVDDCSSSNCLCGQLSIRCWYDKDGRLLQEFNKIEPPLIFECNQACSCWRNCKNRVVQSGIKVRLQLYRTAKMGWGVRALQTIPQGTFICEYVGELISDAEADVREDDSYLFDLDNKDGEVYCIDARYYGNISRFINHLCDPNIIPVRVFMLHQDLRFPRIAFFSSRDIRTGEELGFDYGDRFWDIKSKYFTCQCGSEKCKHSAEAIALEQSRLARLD
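Quantitative HTS format: methyltransferase activity on a biotin-tagged H3K9 peptide is measured by AlphaScreen, using a rabbit anti-monomethyl-H3K9 antibody with streptavidin donor and anti-IgG acceptor beads. Final levels are 20 nM enzyme, 500 nM peptide, 20 uM SAM; 2 h RT.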
VDR inhibitor = Inhibitors of the vitamin D receptor (VDR): qHTS; Vitamin D3 receptor (Homo sapiens), P11473; VDR-SRC2-3 peptide fluorescence polarization, 2 h; Potency, µM, hits mostly inhibitors; 400,000 compounds, 0.93% hits; AID 504847, 2011
Target sequence (P11473 whole entry, looked up): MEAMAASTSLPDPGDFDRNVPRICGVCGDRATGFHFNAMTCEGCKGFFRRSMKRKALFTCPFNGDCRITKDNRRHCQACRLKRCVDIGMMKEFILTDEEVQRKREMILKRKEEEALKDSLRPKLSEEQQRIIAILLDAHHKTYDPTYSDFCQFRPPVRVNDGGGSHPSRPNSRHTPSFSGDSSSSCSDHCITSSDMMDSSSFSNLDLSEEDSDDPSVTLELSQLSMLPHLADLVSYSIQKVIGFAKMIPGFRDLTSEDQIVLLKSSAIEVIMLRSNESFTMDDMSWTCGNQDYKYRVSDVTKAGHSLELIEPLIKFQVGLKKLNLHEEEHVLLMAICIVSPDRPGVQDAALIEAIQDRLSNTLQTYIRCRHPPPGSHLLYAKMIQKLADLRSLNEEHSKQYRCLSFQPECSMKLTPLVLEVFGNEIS
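Reagent solutions, kept cold and dark, are dispensed first; compounds are then pinned in at 23 nl, plates briefly spun, and incubated 2 h at ambient temperature. Inhibition of VDR–SRC2-3 peptide binding is read by fluorescence polarization.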
CCT chaperon mod = High-Throughput Screening for Modulators of Cytosolic Chaperonin Activity; activity change, % (concentration not given with the values), hits read low; AID 651819, 2012; purified chaperonin ATPase assay, HTRF ADP detection, 30 min; 360,000 compounds, 0.3% hits; in the data active means activity change below about -30%
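ATPase activity: ADP formed was measured by HTRF Transcreener (665/615 nm ratio) after 30 min at 37 deg C with 10 uM ATP. Compounds screened at one 76 uM concentration against 40 or 20 nM TRiC in Tris pH 7.4/KCl/MgCl2/DTT buffer.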
A number is an active result; [ ] = another dose, or the depositor's remark. Unless noted, the call rests on the fitted dose curve; in most records, active means well fitted curve in the direction sought with a large enough effect; inconclusive means small, poorly fitted or top-dose-only effect, or another doubt; inactive means no such curve, though single readings can be large; an effect the other way counts as inactive or inconclusive.

How did O=S(=O)(c1ccc(C2=CSC3=NCCN23)cc1)N1CCOCC1 do in these assays?
PLK1 PBD block: inactive; Mm-Cpn inhibitor: inactive; Sfp PPTase inh: 56.2µM; G9a inh: inconclusive; VDR inhibitor: inactive; CCT chaperon mod: inactive

How did CCC(C)NC(=O)CNC(=S)N(Cc1ccccc1)Cc1cccnc1 (configuration not stated) do in these assays?
PLK1 PBD block: inactive; Mm-Cpn inhibitor: inactive; Sfp PPTase inh: inactive; G9a inh: inactive; VDR inhibitor: inactive; CCT chaperon mod: inactive

What do the screens show for `COC(=O)c1ccc(NC(=O)CC2C(=O)N(c3cccc(C)c3)C(=O)N2C2CCCC2)cc1` (configuration not stated)?
G9a inh: 7.08µM; VDR inhibitor: inactive

What do the screens show for `Cc1cc(C)nc(SCc2nnc(SCC(N)=O)n2Cc2ccco2)n1`?
PLK1 PBD block: inactive; Mm-Cpn inhibitor: inactive; Sfp PPTase inh: inactive; G9a inh: inactive; VDR inhibitor: inactive; CCT chaperon mod: inactive

Results for O=C(NC(Cc1ccccc1)C(=O)O)/C(=C/c1ccc(Cl)cc1)NC(=O)c1ccco1 (configuration not stated) ?
PLK1 PBD block: inactive; Mm-Cpn inhibitor: inactive; Sfp PPTase inh: inactive; G9a inh: 50.1µM; VDR inhibitor: inactive; CCT chaperon mod: inactive

Results for CCOC(=O)c1ccc(CN(Cc2ccc(OC)cc2)S(=O)(=O)c2cccc(C(F)(F)F)c2)cc1 ?
G9a inh: inactive; VDR inhibitor: inactive

Results for COc1ccc(NC(=O)c2c(C)oc3ccc(O)c(CN4CCC(C)CC4)c23)cc1Cl ?
G9a inh: inactive; VDR inhibitor: inactive

What do the screens show for `CCc1cc2ccccc2nc1SCC(=O)N1CCN(C(=O)c2ccco2)CC1`?
PLK1 PBD block: inactive; Mm-Cpn inhibitor: inactive; Sfp PPTase inh: inactive; G9a inh: 50µM; VDR inhibitor: inactive; CCT chaperon mod: inactive

What do the screens show for `CCCC(c1nnnn1CS(=O)(=O)c1ccc(C)cc1)N1CCN(C2CCCC2)CC1` (configuration not stated)?
PLK1 PBD block: inactive; Mm-Cpn inhibitor: inactive; Sfp PPTase inh: inactive; G9a inh: 50µM; VDR inhibitor: inactive; CCT chaperon mod: inactive

How did CN1CCN(C(=O)/C(=C/c2ccc(F)cc2)c2ccsc2)CC1 do in these assays?
PLK1 PBD block: inactive; Mm-Cpn inhibitor: inactive; Sfp PPTase inh: inactive; G9a inh: 45µM; VDR inhibitor: inactive; CCT chaperon mod: inactive

How did COc1cc(NC(=O)CN2C(=O)C(c3ccc(Cl)cc3)=NC23CCCCC3)cc(OC)c1 do in these assays?
G9a inh: inactive; VDR inhibitor: inactive

How did CCCC(=O)OCc1cnc(C)c2oc(=O)c(C(=O)Nc3ccccc3)cc12 do in these assays?
G9a inh: inactive; VDR inhibitor: inactive

What do the screens show for `Cc1[nH]c(=S)[nH]c(=O)c1CCC1OCCO1`?
PLK1 PBD block: inactive; Mm-Cpn inhibitor: inactive; Sfp PPTase inh: 79.4µM; G9a inh: inconclusive; VDR inhibitor: inactive; CCT chaperon mod: inactive

How did Cc1cc(S(=O)(=O)N2CCCC(N3CCOCC3)C2)c(C)cc1Cl (configuration not stated) do in these assays?
PLK1 PBD block: inconclusive; Mm-Cpn inhibitor: inactive; Sfp PPTase inh: inactive; G9a inh: 44.7µM; VDR inhibitor: inactive; CCT chaperon mod: inactive

How did CCN(CC)c1cc2c(cc1F)c(=O)c(S(=O)(=O)c1cccc(C)c1)cn2C do in these assays?
G9a inh: inactive; VDR inhibitor: inactive

What do the screens show for `COc1cc2c(cc1OC)C(c1cc3cc(OC)c(OC)cc3[nH]c1=O)N(C(=O)C1CC1)CC2` (configuration not stated)?
PLK1 PBD block: inactive; Mm-Cpn inhibitor: inactive; Sfp PPTase inh: 50µM; G9a inh: inactive; VDR inhibitor: inactive; CCT chaperon mod: inactive

How did Nc1ccccc1SCc1cn2ccccc2n1 do in these assays?
PLK1 PBD block: inactive; Mm-Cpn inhibitor: inactive; Sfp PPTase inh: inactive; G9a inh: 50.1µM; VDR inhibitor: inactive; CCT chaperon mod: inactive

What do the screens show for `COc1ccc2[nH]c(C)c(CCN3C(=O)C4CC=CCC4C3=O)c2c1` (configuration not stated)?
PLK1 PBD block: 21µM; Mm-Cpn inhibitor: inactive; Sfp PPTase inh: inactive; G9a inh: inconclusive; VDR inhibitor: inconclusive; CCT chaperon mod: inactive

What do the screens show for `COc1ccc(N2CCN(C(=O)CN(c3ccccc3)S(=O)(=O)c3ccc(OC)cc3)CC2)cc1`?
PLK1 PBD block: inactive; Mm-Cpn inhibitor: inactive; Sfp PPTase inh: inactive; G9a inh: 10µM; VDR inhibitor: inactive; CCT chaperon mod: inactive

How did COc1ccc(/C=N/Nc2cc(C)nc3ccc(Br)cc23)cc1 do in these assays?
PLK1 PBD block: inactive; Mm-Cpn inhibitor: inactive; Sfp PPTase inh: 56µM; G9a inh: inactive[2.33 µM]; VDR inhibitor: inactive; CCT chaperon mod: inactive

What do the screens show for `COc1ccccc1C1CCN(c2ccc(CO)cc2[N+](=O)[O-])CC1`?
PLK1 PBD block: inactive; Mm-Cpn inhibitor: inactive; Sfp PPTase inh: inactive; G9a inh: 35µM; VDR inhibitor: inactive; CCT chaperon mod: inactive

What do the screens show for `O=C(CCN1CCCCC1)Nc1cccc(Cl)c1`?
PLK1 PBD block: 26.7µM; Mm-Cpn inhibitor: inactive; Sfp PPTase inh: inactive; G9a inh: inconclusive; VDR inhibitor: inactive; CCT chaperon mod: inactive

How did C=CC1=C(C(=O)O)N2C(=O)[C@@H](NC(=O)/C(=N\O)c3csc(N)n3)[C@H]2SC1 (stereo in doubt) do in these assays?
PLK1 PBD block: inactive; VDR inhibitor: inactive; CCT chaperon mod: inactive

How did O=c1[nH]c2ccccc2nc1/C=C/c1ccc(Cl)cc1 do in these assays?
PLK1 PBD block: 3.4µM; Mm-Cpn inhibitor: inactive; Sfp PPTase inh: inactive; G9a inh: inactive; VDR inhibitor: 22µM; CCT chaperon mod: inactive

What do the screens show for `C#C[C@]1(O)CC[C@@H]2[C@H]3CCC4=Cc5oncc5C[C@]4(C)[C@@H]3CC[C@@]21C`?
Sfp PPTase inh: inactive; G9a inh: inactive[21.5 µM]; VDR inhibitor: inactive

How did Cc1cc(C)c2nc3nc(C)c(C)cc3c(N)c2c1 do in these assays?
PLK1 PBD block: inactive; Mm-Cpn inhibitor: inactive; Sfp PPTase inh: inactive; G9a inh: 50µM; VDR inhibitor: inactive; CCT chaperon mod: inactive

How did Cc1ccccc1-n1c(C)cc(/C=C2/C(=N)N3C(c4ccccc4)=CSC3=NC2=O)c1C do in these assays?
PLK1 PBD block: inactive; Mm-Cpn inhibitor: inactive; Sfp PPTase inh: inactive; G9a inh: inconclusive; VDR inhibitor: inactive; CCT chaperon mod: inactive
